The list is not random: actives were taken first. Their share in the collection is about 19%.
DT40 TDP1 no CPT – qHTS for Inhibitors of human tyrosyl-DNA phosphodiesterase 1 (TDP1): qHTS in cells in absence of CPT; DT40 Tdp1-/- hTDP1 cells, no CPT, ATP luminescence, 48 h; Potency, µM (doses to about 46.2 µM), without a hit: at the highest dose activity change, negative = growth inhibition, usual class: inhibitors; 420,000 tested, 15% active; AID 686978, 2013; also: potency is read from the fitted curve at half-maximal effect; nearly all actives have a fitted effect of over 55% in size
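No-CPT arm: Tdp1-/-;hTDP1 DT40 cells (400/well) plus compounds, incubated ≥48 hr at 37 °C. Readout CellTiter-Glo luminescence.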
TDP1 inh – qHTS Assay for Inhibitors of Tyrosyl-DNA Phosphodiesterase (TDP1); Tyrosyl-DNA phosphodiesterase 1 (Homo sapiens), Q9NUW8; recombinant TDP1, AlphaScreen DNA substrate cleavage; Potency, µM (highest dose often 130 µM), inactives show at the top dose activity change, negative = inhibition, hits mostly inhibitors; 350,000 tested, 0.28% active; also: potency is read from the fitted curve at half-maximal effect; nearly all actives have a fitted effect of over 40% in size
Target sequence (Q9NUW8 whole entry, looked up): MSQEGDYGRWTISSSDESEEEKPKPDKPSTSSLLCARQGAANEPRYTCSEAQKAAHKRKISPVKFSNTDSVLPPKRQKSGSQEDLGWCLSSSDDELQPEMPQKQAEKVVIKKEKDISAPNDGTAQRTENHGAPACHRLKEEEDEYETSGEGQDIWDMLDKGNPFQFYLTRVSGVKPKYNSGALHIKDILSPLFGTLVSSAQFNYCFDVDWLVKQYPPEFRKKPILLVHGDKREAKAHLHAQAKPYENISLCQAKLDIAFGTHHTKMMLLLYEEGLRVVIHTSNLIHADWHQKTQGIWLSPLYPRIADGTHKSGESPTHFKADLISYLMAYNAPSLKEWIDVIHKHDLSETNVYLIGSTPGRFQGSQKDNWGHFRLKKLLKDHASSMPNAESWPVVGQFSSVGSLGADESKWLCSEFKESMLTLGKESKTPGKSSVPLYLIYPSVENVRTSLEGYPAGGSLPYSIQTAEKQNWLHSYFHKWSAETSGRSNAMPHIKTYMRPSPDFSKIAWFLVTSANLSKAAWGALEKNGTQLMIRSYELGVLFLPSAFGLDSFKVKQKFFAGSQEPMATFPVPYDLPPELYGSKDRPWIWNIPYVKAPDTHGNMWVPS
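Recombinant E. coli-expressed Tdp1 (1 nM) preincubated with compound 15 min at RT, then 5'-biotin/3'-phosphotyrosine-FITC DNA substrate (15 nM) added for 5 min. AlphaScreen beads (10 ug/ml) added, 10 min RT; tyrosine-FITC cleavage read as signal loss.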
ELG1 DNA repair – qHTS screen for small molecules that inhibit ELG1-dependent DNA repair in human embryonic kidney (HEK293T) cells expressing luciferase-tagged ELG1. Potency, µM (titrated, usually from 46.1 µM), inactives show at the highest dose activity change, negative = inhibition, usual class: inhibitors. HEK293T ELG1-luciferase reporter, luminescence, 16 h; DNA damage induced by 5-fluorouridine. 330,000 tested, 2.3% active. AID 504467, 2011; also: potency is read from the fitted curve at half-maximal effect; nearly all actives have a fitted effect of over 55% in size
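DMSO vehicle served as the neutral condition. Each well held 2,000 cells given 5-fluorouridine plus compound; after 16 hr at 37 °C/5% CO2, ONE-Glo was added and luciferase measured 30 min later.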
IL1B secr inh – qHTS for Inhibitors of Inflammasome Signaling: IL-1-beta AlphaLISA Primary Screen; THP-1 LPS/ATP IL-1B secretion, AlphaLISA, 16 h; active compounds read low; activity change, % at 57.5 µM; 360,000 tested, 4.7% active; AID 743279, 2014; in the data active = activity change below about -50%; inconclusive = mostly about -30% to -49%
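Secreted IL-1B measured by AlphaLISA bead assay after 16 h compound exposure of THP-1 cells; compounds (final up to 57.5 uM) added 1 h before LPS (250 ng/mL) and ATP (1.25 mM) stimulation; lower signal means less secretion.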
TDP1 cell CPT – qHTS for Inhibitors of human tyrosyl-DNA phosphodiesterase 1 (TDP1): qHTS in cells in presence of CPT; Potency, µM (series often up to 46.2 µM), without a hit: at the top dose activity change, negative = growth inhibition, most hits filed as inhibitors; chicken DT40 Tdp1-/-;hTDP1 cells + 20 nM CPT, ATP luminescence, 48 h; AID 686979, 2013; 420,000 tested, 12% active; also: potency is read from the fitted curve at half-maximal effect; nearly all actives have a fitted effect of over 55% in size
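Chicken DT40 Tdp1-/- cells stably complemented with human TDP1 were seeded at 400 cells/well in medium containing 20 nM camptothecin, exposed to pin-transferred compounds, and grown at 37 °C for at least 48 hr. Viability was read as ATP luminescence.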
Giardia kill – Small Molecules that selectively kill Giardia lamblia: qHTS; Giardia lamblia trophozoite viability; activity change, % at 7.66 µM, hits read low; 340,000 tested, 0.15% active; in the data active = activity change below about -80%; inconclusive = between about -30% and that limit;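 also: parasites exposed to compound for two days anaerobically before the ATP read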
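Luminescent ATP signal served as the viability read-out, measured 15-30 min after adding ATP detection reagent to trophozoites that had been incubated with compounds for 48 hrs at 37 deg C anaerobically at 100 cells/well.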
* = called active by the depositor; [ ] = another dose, or the depositor's remark. Unless noted, calls follow the shape of the dose curve; as a rule, active = well fitted curve in the direction sought with a large enough effect; inconclusive = small, poorly fitted or top-dose-only effect, or another doubt; inactive = no such curve, though single readings can be large; an effect the other way counts as inactive or inconclusive. % is scaled to controls: 0 for no effect and ±100 for the full control effect.

How did Cc1cccc(NC(=O)CCS(=O)(=O)c2cccc3nsnc23)c1C do in these assays?
DT40 TDP1 no CPT: inconclusive; TDP1 inh: 6%; ELG1 DNA repair: 23%; IL1B secr inh: -27; TDP1 cell CPT: -23%; Giardia kill: 1

How did Cc1[nH]n(C(N)=S)c(=O)c1N=Nc1ccc2ccccc2c1 do in these assays?
DT40 TDP1 no CPT: inconclusive; TDP1 inh: 10%; ELG1 DNA repair: inconclusive; IL1B secr inh: 22; TDP1 cell CPT: inconclusive; Giardia kill: -9

How did O=C(NCCCc1nc2ccccc2n1Cc1ccc(Cl)cc1)C1CCCCC1 do in these assays?
DT40 TDP1 no CPT: 21µM*; TDP1 inh: -3%; TDP1 cell CPT: 16µM*

What do the screens show for `Cc1nc(Cl)sc1C(=O)Nc1ccccc1Cl`?
DT40 TDP1 no CPT: inconclusive; TDP1 inh: 0%; ELG1 DNA repair: 1%; IL1B secr inh: -14; TDP1 cell CPT: 5%; Giardia kill: -4

Results for O=C(c1cc(-c2ccc(Br)cc2)nc2ccccc12)N1CCN(c2ccccc2O)CC1 ?
DT40 TDP1 no CPT: inconclusive; TDP1 inh: 2%; ELG1 DNA repair: inconclusive; IL1B secr inh: -62*; TDP1 cell CPT: inconclusive; Giardia kill: -11

Results for C[C@H]1CCC[C@]2(C)C[C@H]3OC(=O)C(CN4CCCCCC4)[C@H]3C=C12 (some centres undefined) ?
DT40 TDP1 no CPT: inconclusive; ELG1 DNA repair: inconclusive; IL1B secr inh: -98*; TDP1 cell CPT: inconclusive; Giardia kill: 13

Results for Cc1ccc(-n2ccnc(SCC(=O)NCCc3ccccc3)c2=O)cc1F ?
DT40 TDP1 no CPT: 15µM*; TDP1 inh: -2%; ELG1 DNA repair: 0%; IL1B secr inh: -25; TDP1 cell CPT: inconclusive; Giardia kill: inconclusive

What do the screens show for `CC1CN(C(=O)c2cccc(S(=O)(=O)N3CCN(c4ccccc4)CC3)c2)CC(C)O1` (centres undefined)?
DT40 TDP1 no CPT: inconclusive; TDP1 inh: 1%; ELG1 DNA repair: -7%; IL1B secr inh: 40; TDP1 cell CPT: 15µM*; Giardia kill: 14

Results for Cc1cc(C)cc(NC(=O)CSc2nc(-c3cccc(Cl)c3)nc3c2Cc2c(CO)cnc(C)c2O3)c1 ?
DT40 TDP1 no CPT: -3%; TDP1 inh: 5%; TDP1 cell CPT: -23%

What do the screens show for `CCCCN(CCCN)c1ccc(Br)cn1`?
DT40 TDP1 no CPT: inconclusive; TDP1 cell CPT: inconclusive; Giardia kill: -9

What do the screens show for `N#C/C(=C\c1ccc[nH]1)C(=O)NC1CC1`?
DT40 TDP1 no CPT: -9%; TDP1 inh: 1%; ELG1 DNA repair: -1%; IL1B secr inh: -5; TDP1 cell CPT: 2%; Giardia kill: 12

What do the screens show for `CC1CCCCC1NC1=NCCCS1` (centres undefined)?
TDP1 inh: -3%; ELG1 DNA repair: 5%

How did CCN(CC1CCCN(CCc2cccc(F)c2)C1)C(=O)c1cc(C)oc1C (centres undefined) do in these assays?
DT40 TDP1 no CPT: inconclusive; TDP1 inh: 6%; ELG1 DNA repair: 6%; IL1B secr inh: inconclusive; TDP1 cell CPT: inconclusive; Giardia kill: 8

How did COc1ccc(-c2csc(NC(=O)[C@H](C)N3C(=O)C4CC=CCC4C3=O)n2)cc1OC (some centres undefined) do in these assays?
DT40 TDP1 no CPT: inconclusive; TDP1 inh: 2%; ELG1 DNA repair: inconclusive; IL1B secr inh: -4; TDP1 cell CPT: inconclusive; Giardia kill: -16

How did COc1ccc(OC)c(-c2noc(CSc3nnc(Cc4ccccc4)n3-c3cccc(C)c3)n2)c1 do in these assays?
DT40 TDP1 no CPT: 23µM*; TDP1 inh: 9%; TDP1 cell CPT: 18µM*

How did O=C(CSc1ccc(Br)cc1)N1CCN(S(=O)(=O)c2ccccc2)CC1 do in these assays?
DT40 TDP1 no CPT: -27%; TDP1 inh: 0%; ELG1 DNA repair: inconclusive; IL1B secr inh: -9; TDP1 cell CPT: 2%; Giardia kill: 1

How did NNC(=O)Cn1c(-c2nonc2N)nc2ccccc21 do in these assays?
DT40 TDP1 no CPT: 2%; TDP1 inh: 3%; ELG1 DNA repair: 10%; IL1B secr inh: -5; TDP1 cell CPT: -26%; Giardia kill: 5

How did Cc1ccc2c(c1)c1c(n2CC(O)CNC(C)(C)C)CCCC1 (centres undefined) do in these assays?
DT40 TDP1 no CPT: inconclusive; TDP1 inh: 4%; ELG1 DNA repair: 5%; IL1B secr inh: inconclusive; TDP1 cell CPT: inconclusive; Giardia kill: 17

What do the screens show for `COc1ccccc1-c1nnc(SCC(=O)NCc2ccco2)n1N`?
DT40 TDP1 no CPT: -16%; TDP1 inh: -5%; ELG1 DNA repair: 2%; IL1B secr inh: 6; TDP1 cell CPT: 3%; Giardia kill: 4

What do the screens show for `Cc1ccc(C(=O)NC(=S)Nc2ccc(NC(=O)c3cccs3)cc2)cc1[N+](=O)[O-]`?
DT40 TDP1 no CPT: 3.7µM*; TDP1 inh: 4%; ELG1 DNA repair: inconclusive; IL1B secr inh: 12; TDP1 cell CPT: 8.2µM*; Giardia kill: 4

Results for CC(=C\C(=O)O)/C(=C/c1ccc(C)o1)C(=O)O ?
DT40 TDP1 no CPT: 21µM*; ELG1 DNA repair: -5%; IL1B secr inh: 3; TDP1 cell CPT: 15µM*; Giardia kill: 6

Results for Cc1cccc(NS(=O)(=O)c2ccc(C3CCCCC3)cc2)c1 ?
DT40 TDP1 no CPT: 15µM*; TDP1 inh: 1%; ELG1 DNA repair: 1%; IL1B secr inh: -11; TDP1 cell CPT: 21µM*; Giardia kill: 11

What do the screens show for `C=C[C@](C)(O)CCC1C(=C)CC(O)C2C(C)(C)CCCC12C` (some centres undefined)?
DT40 TDP1 no CPT: 9.2µM*; TDP1 inh: 13%[56.1 µM]; TDP1 cell CPT: inconclusive

What do the screens show for `Cc1ccc(S(=O)(=O)N(Cc2cc3ccccc3[nH]c2=O)c2cccc(C)c2)cc1`?
DT40 TDP1 no CPT: 7.3µM*; TDP1 inh: 1%; ELG1 DNA repair: -4%; IL1B secr inh: 18; TDP1 cell CPT: 10µM*; Giardia kill: -10
